Dicer inh: human Dicer pre-microRNA cleavage inhibition; Q9UPY3; cat-ELCCA pre-miR-21 Dicer processing, chemiluminescence; active compounds read high; z-score at 25 µM; 47,000 compounds, 6% hits; AID 1347074; in the data active = z-score above about 3, passing the limit was not always enough;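 note: plate controls were vehicle for no effect and no enzyme for full effect; higher signal means more uncleaved substrate so more Dicer inhibition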
* marks the source's active call; other numbers are inactive results. Many of the other results were omitted from the sample, so hits are more common in it than they were.

SMILES | Dicer inh
CCOC(=O)c1nnn(-c2nonc2N)c1-c1ccccc1Cl | 1.3
C/C(N)=N/C(=S)Nc1ccc(Cl)cc1 | 1.9
COc1ccc(C2NC(=O)c3ccccc3N2)cc1O (centres undefined) | 1.3
C=CCn1c(-c2ccccc2)nc2ccccc21 | 1.3
Fc1ccc(CSc2nnnn2-c2cccc(Cl)c2)cc1 | 0.46
CN(C)c1ccc(/C=N\Nc2nc3c(c(=O)n(C)c(=O)n3C)n2C/C=C\c2ccccc2)cc1 | 17
CCOC(=O)c1ccc(-n2c(C)c3c(OC)cccc(=O)c3c2C)cc1 | 3.8*
Clc1cccc(-n2c(SCC3CC3)nnc2C2CC2)c1 | -0.09
COC(=O)c1cn(CCOc2ccc(F)cc2)c2ccccc12 | 2.2
COc1ccc(OC(=O)N2CCOCC2)cc1 | 5*
COc1ccc(O)c(C2=NN3C(C2)c2cccc(OC)c2OC3c2cccc(F)c2)c1 (centres undefined) | 1.7
COc1ccc(OC)c(C2N=C(N)Nc3nc4ccccc4n32)c1 (centres undefined) | -1.2
N#C/C(=N\Nc1ccc(F)cc1F)S(=O)(=O)c1ccsc1 | 0.34
CCOC(=O)c1c(C)csc1NC(=O)CC#N | 2
COc1ccc(Br)cc1CN1CCN(Cc2ccncc2)CC1 | 2.1
CCOC(=O)c1c(NC(=O)Oc2ccccc2)sc2c1CCC2 | -0.88
COC(=O)C1=C(C)NC(C)=C(C(=O)OCC(C)C)C1c1ccccc1[N+](=O)[O-] (centres undefined) | 3.9*
COc1ccc(O)c(C2=Nc3ccccc3N=C(C(F)(F)F)C2)c1 | 3.2*
O=[N+]([O-])c1cc(C(F)(F)F)ccc1Nc1ncc(C(F)(F)F)cc1Cl | -0.23
O=C(CSc1nc(-c2ccccc2)cc(=O)[nH]1)c1ccc([N+](=O)[O-])cc1 | 1.1
CCOc1ccc(S(=O)(=O)N(C(=O)C(C)C)c2ccc3oc(=O)sc3c2)cc1 | 3.1*
CCOC(=O)c1ccc(N)c(N)c1 | 3.4*
Cc1ccc2nc(CCCc3nc4ccc(C)cc4[nH]3)[nH]c2c1 | -0.57
Cc1cc(Cc2cccs2)c(=O)[nH]n1 | 1.4
Cc1ccc(-c2nnc(Nc3ccc(O)cc3)c3ccccc23)cc1S(=O)(=O)N(C)C | 2.4
SMILES | Dicer inh
Cc1nn(C)c(C)c1NC(=O)CCSc1nc(-c2ccco2)cc(C(F)(F)F)n1 | 3*
CC(C)Oc1ccccc1C1Nc2ccccc2NC2=C1C(=O)CC(c1ccccc1)C2 (centres undefined) | 5.7*
Cn1c(Oc2ccc(Br)cc2)nc2c1c(=O)n(Cc1ccc(Br)cc1)c(=O)n2C | 1.2
Cc1cc(-c2nn(C)c(=O)c3ccccc23)cc(C)c1O | -1
COC(=O)C1=CO[C@@H](O)[C@@H]2C(CO)=CC[C@H]12 | -0.52
Cc1ccc(S(=O)(=O)N2CCCC3(CCCCC3)C2)cc1 | 0.92
CCCC1O[C@@H]2C[C@H]3[C@@H]4CCC5=CC(=O)C=C[C@]5(C)[C@H]4[C@@H](O)C[C@]3(C)[C@]2(C(=O)CO)O1 (some centres undefined) | 0.43
COc1ccc(C2N(S(=O)(=O)c3ccccc3)CCN2S(=O)(=O)c2ccccc2)cc1 | -1.7
Cc1ccc2nc(C3CCCCC3)cc(C(=O)O)c2c1 | 8.6
NC(/C=C/c1cc(C(F)(F)F)cc(C(F)(F)F)c1)=N\OC(=O)c1ccc(Cl)cc1 | -0.03
COc1nc(NC(=O)NS(=O)(=O)Oc2ccc(Cl)cc2Cl)nc(C23CC4CC(CC(C4)C2)C3)n1 | 0.53
Cc1ccc2oc(=O)n(CCC(=O)O)c2c1 | 2.6
N#Cc1c(-c2ccncc2)[nH]c(=S)[nH]c1=O | 3.6*
O=C(O)c1cccnc1C(=O)N1CCc2c([nH]c3ccccc23)C1C(F)(F)F (centres undefined) | 0.23
CCN(CC)C(=O)Cn1cc(C(=O)c2cccs2)c2ccccc21 | 1
O=C(O)c1cnn2c1NC(c1ccc(Br)cc1)CC2C(F)(F)F (centres undefined) | 2.6
CC1CCC2C(=O)N(c3cccc(C(=O)OC(C)C(=O)c4ccccc4)c3)C(=O)C2C1 (centres undefined) | 1.1
Cc1c(Cc2c(F)cccc2Cl)c(=O)oc2cc(OC(=O)c3ccco3)ccc12 | 0.42
CCCC12CN3CC(CCC)(CN(C1)C3c1ccc(F)cc1)C2=O (centres undefined) | 0.13
Cc1ccc(C)n1-c1ccc(Br)cc1C(=O)O | 8.8
Cc1nc(N(C)C)c(C#N)c(C)c1[N+](=O)[O-] | -0.48
O=C(NCc1cccnc1)c1nn2c(c1Cl)NC(c1ccccc1)CC2C(F)(F)F (centres undefined) | -1.8
COc1ccc(SCCC(=O)NNS(=O)(=O)c2ccc(-c3ccccn3)s2)cc1 | -1.7
COc1ccc2nc(Sc3c([N+](=O)[O-])nc(C)n3Cc3ccccc3)[nH]c2c1 | -1.2
Cc1ccc(-c2n[nH]c(=O)c3ccccc23)cc1S(N)(=O)=O | -0.34
SMILES | Dicer inh
CC(C)(C)c1ccc(NC(=O)Nc2ncccc2OCc2ccc(Cl)c(Cl)c2)cc1 | -0.54
CCn1nc(C)c(Br)c1-c1nc(-c2cccc(C(F)(F)F)c2)no1 | -0.16
O=C(O)CSc1nnc(-c2cccnc2)o1 | -0.71
Nc1cc(-c2ccc(Cl)cc2)nc(N)n1 | 0.31
Fc1ccccc1CN1CCN(C2CCCCC2)CC1 | 4.1*
CCCn1c(NCc2cccc(Br)c2)nc2ccccc21 | 1.3
O=C1CSC(c2cccnc2)N1CCc1ccc(Cl)cc1 (centres undefined) | 6.5
CC(=O)NC1=NN(C(C)=O)C(c2ccc(F)cc2)S1 (centres undefined) | 0.31
O=C1NCCCCC1NS(=O)(=O)c1cccs1 (centres undefined) | -0.93
COC(=O)c1csc(S(=O)(=O)NC2CCCCNC2=O)c1OC (centres undefined) | 4*
CC(NC(=O)c1nn2c(c1Cl)NC(c1ccccc1)CC2C(F)(F)F)c1ccccc1 (centres undefined) | -0.69
O=c1[nH]c2ccc([N+](=O)[O-])cc2nc1/C=C(\O)c1ccccc1 | 24*
O=C1c2cccc3c(N4CCOCC4)ccc(c23)C(=O)N1c1ccccc1 | 0.14
Cc1noc(C)c1NC(=O)NC(c1ccccc1)c1ccccc1 | 0.08
O=c1[nH]nc(Sc2ncc(Br)cc2[N+](=O)[O-])n1-c1cccc(C(F)(F)F)c1 | -0.79
O=C(Nc1cc(Cl)cc(Cl)c1)N1CCCc2ccccc21 | -0.22
CC1=C(C(=O)OCC2CCCO2)C(c2ccc3c(c2)OCO3)C2=C(CC(C)(C)CC2=O)N1 (centres undefined) | 1.4
O=C(c1cnn2c1NC(c1ccccc1)CC2C(F)(F)F)N1CCCCC1 (centres undefined) | 0.97
Cc1ccc(S(=O)(=O)NCCCN(C)C)cc1 | 2.8
COc1cccc(N2C(=O)C3ON(c4ccccc4)C(c4ccccc4O)C3C2=O)c1 (centres undefined) | 3.9*
CCCOC(=O)C1=C(C)NC2=C(C(=O)CC(C)(C)C2)C1c1ccc(SC)cc1 (centres undefined) | 1.6
Clc1ccc(C(c2ccccc2Cl)C(Cl)Cl)cc1 (centres undefined) | -0.01
Cc1ccc(N2C(=O)CC(NC3CCCC3)C2=O)cc1 (centres undefined) | 1.9
CC(C)(C)c1ccc(C(=O)Oc2c(Cl)cncc2Cl)cc1 | 0.22
c1ccc2c(C3Nc4cccc5cccc(c45)N3)cccc2c1 | 4.4*
Cc1cc(CN2CC(C)CC(C)C2)cc(C)c1O (centres undefined) | -0.71
COc1ccccc1NC(=S)NNC(=O)NNC(=S)Nc1ccccc1OC | 4.4*
COC(=O)c1cn(C(=O)COc2ccccc2Cl)c2ccccc12 | -0.6

Source: PubChem BioAssay (Center for Chemical Genomics, University of Michigan)
